# Hits are enriched below; roughly 21% of the tested compounds scored in any of these assays.
# NS1 inh: blocks influenza NS1 protein function. Potency, µM (highest dose often 46.1 µM). hit rate 0.4% among 270,000. AID 2326; calls by dose curve; further: actives are rising curves; nearly all actives have a fitted effect of over 50% in size
#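 In this qHTS, NS1 from influenza A is expressed in budding yeast, where it slows growth. Cells are switched from glucose to 2% galactose medium (pH 6.0, -URA), treated with compound, and growth recovery is read at OD600.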
# Shiga toxin inh: inhibitors of Shiga toxin in Vero cells; Vero cells, Shiga toxin protein synthesis inhibition reporter; inhibition, % at 38.7 µM; hit rate 9.2% among 290,000; AID 2315; in the data active means inhibition mostly above about 28%, no sharp cut-off; inactive means mostly below about 43%
# Pf growth 48h: inhibits P. falciparum growth in the first generation, 48 h. P. falciparum luciferase growth in erythrocytes, 48 h. Potency, µM (series often up to 28.7 µM), actives largely listed as inhibitors. hit rate 5.9% among 310,000
#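 A one-generation exposure of luciferase-tagged malaria parasites in RPMI 1640/Albumax erythrocyte culture, 37 C and 5% CO2. Inhibition is inferred from decreased luminescence after adding detection reagent.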
# Sm TGR inh: S. mansoni TGR enzyme inhibition; Q962Y6; purified TGR, DTNB reduction, TNB absorbance 405 nm; Potency, µM (titrated, usually from 114 µM), usual class: inhibitors; hit rate 3% among 360,000; AID 485364; further: nearly all actives have a fitted effect of over 60% in size
#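 First, TGR (20 nM dispensed) and NADPH were mixed with compound. Second, a 15 min room-temperature incubation followed. Third, further NADPH and then DTNB were added to start the reaction. Finally, TNB absorbance was monitored kinetically.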
# Cycloheximide cs: affects cycloheximide protein synthesis inhibition readout, counter-screen; cell reporter, cycloheximide protein synthesis inhibition counterscreen; hit rate 12% among 300,000; max response, %; in the data active means max response mostly above about 13%, no sharp cut-off; inactive means mostly below about 14%; further: read at 38.3 µM for the half of the compounds with a filed dose
# Pf growth 96h: inhibits malaria parasite growth, 96 h; Potency, µM (highest dose often 28.7 µM), most hits filed as inhibitors; hit rate 6.9% among 320,000; AID 504834; P. falciparum luciferase reporter growth, 96 h
#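 Readout is luminescence from an integrated firefly luciferase in P. falciparum. Red cells, 2% hematocrit and 0.05% parasitemia final, were cultured with compound through two parasite generations (96 hours) at 37 C, 5% CO2.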
# A number is an active result; i = inactive; ? = inconclusive; nt = not tested or not shown; + = active, no number; [ ] = remark or other dose. Unless noted, the call rests on the fitted dose curve; in most records, active means well fitted curve in the direction sought with a large enough effect; inconclusive means small, poorly fitted or top-dose-only effect, or another doubt; inactive means no such curve, though single readings can be large; an effect the other way counts as inactive or inconclusive.
SMILES,NS1 inh,Shiga toxin inh,Pf growth 48h,Sm TGR inh,Cycloheximide cs,Pf growth 96h
COc1ccccc1OCc1ccc(C(=O)Nc2ccc(Cl)cn2)o1,i,i,i,i,12,i
Fc1ccc(OCCCCCn2ccnc2)cc1,i,i,i,i,i,4.15µM
O=C(CSc1nc2ncc(Cl)cc2[nH]1)c1c[nH]c2ccccc12,i,i,10.4µM,i,i,1.85µM
Cc1nn(-c2ccccc2)c2c1P(=O)(O)/C(=C1\N(C)c3ccccc3C1(C)C)C=N2,?,i,2.1µM,i,i,8.3µM
CN(/N=C/c1ccncc1)C1=NCCN1,i,i,i,i,i,i
Cc1ccc(S(=O)(=O)N2CCN(C(=O)c3n[nH]c(=O)c4ccccc34)CC2)cc1,i,i,i,i,i,i
OCc1nc2ccccc2n1CCCOc1ccc(Br)cc1,i,40,i,i,21,nt
Cc1cc(C)c(NC(=O)Cn2c(=O)n(CCC(=O)NCc3ccccc3Cl)c(=O)c3sccc32)c(C)c1,nt,nt,nt,i,nt,nt
COc1ccnc(N2CCN(c3ccccc3)CC2)c1C#N,i,40,i,i,29,i
CN1C[C@@H]2C(c3ccccc3)C3(c4ccccc4)CC2(C3)[C@H]1c1ccccc1 (some centres undefined),i,i,?,i,i,?
CN(C)c1ccnc(Nc2ccc(O)cc2)c1C#N,nt,i,?,i,i,10µM
COc1ccc(Cl)cc1NC(=O)C/C(C)=N/NC(=O)C(=O)NCc1ccccc1,i,i,i,i,i,i
c1coc(CNc2ncnc3nc[nH]c23)c1,i,i,i,i,i,9.3µM
CCc1ccc(NC(=O)CCCc2nnc3n(C(C)CC)c(=O)c4sccc4n23)cc1 (centres undefined),nt,nt,nt,i,nt,nt
COc1cc(-c2nc3c4ccccc4nc(=S)n3[nH]2)cc(OC)c1OC,i,i,?,i,i,i
CCC(=O)Nc1cccc(C(=O)N(Cc2ccccc2)Cc2ccccc2)c1,i,i,?,i,i,?
CC(C)(C)C(=O)/C=C(N)/C=C/c1ccccc1,i,i,i,i,28,i
Fc1ccc(/C=N/Nc2nnnn2-c2ccccc2)cc1,i,i,i,nt,i,8.3µM
CCc1ccccc1NC(=O)c1ccc2c(SCC(=O)O)c3c(nc2c1)CCC3,nt,nt,nt,i,nt,nt
O=C(CN1c2cccc3cccc(c23)S1(=O)=O)NCc1ccc(Cl)cc1,nt,nt,i,i,nt,i
Fc1ccc2[nH]c(-c3cccs3)cc2c1,nt,nt,nt,i,nt,nt
COc1ccc(S(=O)(=O)N2CC3CCCN3c3ccc(C(F)(F)F)cc32)cc1 (centres undefined),i,i,?,i,i,13µM
O=C(c1n[nH]c(=O)c2ccccc12)N1CCN(S(=O)(=O)c2ccccc2Cl)CC1,nt,nt,?,i,nt,5.9µM
CCN(CC)c1ccc(/C=C(/C#N)C(=O)NC(C)C)o1,i,60,i,nt,26,?
CC(C)C(=O)N1CCN(c2nc3ccc(Cl)cc3s2)CC1,i,62,i,i,36,i
SMILES,NS1 inh,Shiga toxin inh,Pf growth 48h,Sm TGR inh,Cycloheximide cs,Pf growth 96h
Cc1c(C)n(Cc2ccccc2)c2ccc(C(=O)OCCN(C)C)cc12,i,i,i,i,29,?
Cc1ccc(OCCSc2nnc(-c3cccs3)o2)cc1,nt,nt,nt,i,nt,nt
Cc1ccc2nc(NC(=O)CN3CCOCC3)sc2c1,i,64,i,i,33,i
Cc1noc(C)c1C(=O)NCCC1=CCCCC1,i,i,i,i,i,nt
CCOC(=O)c1nnn2c1nc(N1CCOCC1)c1ccccc12,i,i,i,i,i,i
CCN(CC)CCNc1ccc(CO)c2sc3ccccc3c(=O)c12,i,i,3.7µM,i,i,2.9µM
CCOc1ccccc1CN1CCC(n2nccc2NC(=O)CCc2ccccc2)CC1,i,i,?,i,i,i
Cc1sc2ncn(CC(=O)Nc3cccc(C(F)(F)F)c3)c(=O)c2c1S(=O)(=O)N1CCC(C)CC1,nt,nt,nt,i,nt,nt
CC(C)c1cc(C(=O)N2CCCC(Nc3ccc(F)cc3)C2)n[nH]1 (centres undefined),i,i,i,i,19,i
CC(C)(C)c1cc(OC(=O)C2CCCC2)ccc1O,i,nt,i,i,i,5.2µM
COc1ccccc1-n1c(N)c(C(N)=O)sc1=S,i,i,i,i,i,i
COc1cc(OC)cc(-c2c(C#Cc3ccsc3)c3cc(-c4ccc5cc[nH]c5c4)ccc3n2C)c1,nt,nt,?,25µM,nt,1.9µM
O=S(=O)(Nc1ccc(Br)cc1F)c1ccc2nc(-c3ccccc3)[nH]c2c1,nt,nt,nt,i,nt,nt
COc1cc(NC(=O)Cn2c(=O)n(-c3ccccc3)c(=O)c3c4c(sc32)CCCC4)cc(OC)c1,nt,nt,nt,i,nt,nt
CCOc1ccc(-c2nonc2NC(=O)COc2ccc(C)c(C)c2)cc1OCC,nt,nt,nt,i,nt,nt
CCOC(=O)C1(Cc2ccccc2)CCCN(C(=O)c2cnn(CC)c2)C1 (centres undefined),i,73,i,i,29,?
O=C(NCc1ccc(S(=O)(=O)NC2CCCCC2)s1)c1ccccc1,i,i,i,i,i,?
COc1cc(OC)cc(-c2c(C#Cc3ccsc3)c3cc(-c4cccc5[nH]ccc45)ccc3n2C)c1,nt,nt,12µM,i,nt,3.3µM
CCCCCSc1nnc2c(n1)OC(c1ccc(C)s1)N(C(C)=O)c1ccccc1-2 (centres undefined),nt,nt,nt,i,nt,nt
O=c1nc2c(O)cccn2c2c1c(=O)[nH]c1ccccc12,i,i,i,i,i,i
CCc1c(C)c2ccc(O)c(CN3CCCC3)c2oc1=O,i,i,?,i,i,12µM
CCOc1ccc(C(=O)N2CCc3ccccc32)cc1,i,64,?,i,44,i
O=C(O)CC(Cc1ccccc1)c1ccc2c(c1)OCO2 (centres undefined),i,i,i,i,i,i
COc1ccccc1N1C(=O)N(C(C)=O)C2C1Nc1ccccc1N2C (centres undefined),?,i,4.7µM,?,i,?
CCn1ncc(/C=N\NC(=O)c2ccc3c(c2)c(C)c(C)n3Cc2ccccc2)c1C,i,i,nt,i,i,?
SMILES,NS1 inh,Shiga toxin inh,Pf growth 48h,Sm TGR inh,Cycloheximide cs,Pf growth 96h
Fc1ccc(Oc2nnnn2-c2ccccc2)cc1,i,i,i,nt,i,i
COc1ccc(-c2cc3c(=O)n(CC(=O)Nc4ccc(Br)c(C)c4)ccn3n2)cc1OC,nt,nt,nt,i,nt,nt
CCC1(c2ccccc2)NC(=O)N(CC(=O)Nc2cc(S(=O)(=O)N3CCCCC3)ccc2OC(C)C)C1=O (centres undefined),nt,nt,10µM,i,nt,?
CCOc1ccc(NC(=S)Nc2ccc(OCC)cc2)cc1,i,i,i,i,i,?
O=C(/C=C\c1ccc(-c2ccccc2)o1)c1ccccc1,i,110,i,11µM,42,i
COc1ccc(/C=C/c2nc3ccccc3n2Cc2ccccc2OC)cc1,i,105.9,?,i,69.4,?
Cc1ccnc(NC(=O)C2(c3cccs3)CCOCC2)c1,i,i,i,i,i,i
Cc1cccc(OCCCn2c(=O)oc3ccccc32)c1,i,50,i,i,22,i

# Compound activity as filed in PubChem BioAssay.
